# Where “and” joins values, the source holds several entries; their conditions need not be identical. Equal values may be shown once. Among all 5,500 compounds or so, about 2,000 (36%) were called active. Inconclusive results (about 18%) are left out. Some of the results follow. A number with no mark means an inactive call. Cut-off read from the data, not from the text of the source: active = normalized growth mostly below about 0.91 (no sharp cut-off); inconclusive = no clear call, values can overlap the other calls; inactive = mostly above about 0.92.
# Experiment: chemical genetic growth profiling, strain panel (AID 1159580);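 note: tested at 20 µM; growth read once vehicle control cultures reached saturation at 30 °C; 1 = growth at the plate median or of vehicle wells; lower values mean less growth of the strain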
# Details: S. cerevisiae deletion strains, growth OD
smiles,measurement,setting,value
C/C=C(\C)C(=O)O[C@@H]1c2c(ccc3ccc(=O)oc23)OC(C)(C)[C@@H]1OC(C)=O,normalized growth,"locus YAL013W, strain DEP1, active compounds read low",1.01
same,normalized growth,"locus YAL021C, strain ccr4, active compounds read low",1.01
same,normalized growth,"locus YAL026C, strain drs2, active compounds read low",0.989
same,normalized growth,"locus YAL030W, strain snc1, active compounds read low",0.996
same,normalized growth,"locus YBL061C, strain skt5, active compounds read low",0.994
same,normalized growth,"locus YBR009C, strain hhf1, active compounds read low",1.03
same,normalized growth,"locus YBR021W, strain FUR4, active compounds read low",1.03
same,normalized growth,"locus YBR023C, strain chs3, active compounds read low",0.987
same,normalized growth,"locus YBR171W, strain sec66, active compounds read low",0.98
same,normalized growth,"locus YBR229C, strain ROT2, active compounds read low",0.995
same,normalized growth,"locus YBR231C, strain swc5, active compounds read low",1
same,normalized growth,"locus YBR279W, strain paf1, active compounds read low",1.01
same,normalized growth,"locus YCL011C, strain gbp2, active compounds read low",1.01
same,normalized growth,"locus YCL016C, strain dcc1, active compounds read low",0.993
same,normalized growth,"locus YCL029C, strain bik1, active compounds read low",1.03
same,normalized growth,"locus YCL061C, strain MRC1, active compounds read low",0.985
same,normalized growth,"locus YCL069W, strain vba3, active compounds read low",1.01
same,normalized growth,"locus YCR088W, strain abp1, active compounds read low",0.996
same,normalized growth,"locus YDL005C, strain med2, active compounds read low",0.981
same,normalized growth,"locus YDL035C, strain GPR1, active compounds read low",0.995
same,normalized growth,"locus YDL040C, strain nat1, active compounds read low",0.998
same,normalized growth,"locus YDL074C, strain BRE1, active compounds read low",1
same,normalized growth,"locus YDL101C, strain DUN1, active compounds read low",1.01
same,normalized growth,"locus YDL134C, strain PPH21, active compounds read low",0.974
same,normalized growth,"locus YDL185W, strain tfp1, active compounds read low",1.02
same,normalized growth,"locus YDL192W, strain arf1, active compounds read low",0.992
same,normalized growth,"locus YDR001C, strain nth1, active compounds read low",1.01
same,normalized growth,"locus YDR069C, strain doa4, active compounds read low",1
same,normalized growth,"locus YDR101C, strain arx1, active compounds read low",1.03
same,normalized growth,"locus YDR137W, strain rgp1, active compounds read low",0.842 (active)
same,normalized growth,"locus YDR150W, strain NUM1, active compounds read low",0.997
same,normalized growth,"locus YDR159W, strain sac3, active compounds read low",0.989
same,normalized growth,"locus YDR162C, strain NBP2, active compounds read low",0.983
same,normalized growth,"locus YDR195W, strain ref2",1.06
same,normalized growth,"locus YDR297W, strain sur2, active compounds read low",0.995
same,normalized growth,"locus YDR318W, strain mcm21, active compounds read low",0.974
same,normalized growth,"locus YDR334W, strain swr1, active compounds read low",1
same,normalized growth,"locus YDR335W, strain msn5, active compounds read low",1.02
same,normalized growth,"locus YDR388W, active compounds read low",1
same,normalized growth,"locus YDR392W, strain spt3, active compounds read low",0.762
same,normalized growth,"locus YDR502C, strain sam2, active compounds read low",0.991
same,normalized growth,"locus YEL003W, strain gim4, active compounds read low",1.01
same,normalized growth,"locus YEL037C, strain rad23, active compounds read low",1.01
same,normalized growth,"locus YEL061C, strain CIN8 (second series), active compounds read low",1
same,normalized growth,"locus YEL061C, strain CIN8, active compounds read low",0.991
same,normalized growth,"locus YER015W, strain faa2, active compounds read low",1.01
same,normalized growth,"locus YER016W, strain bim1, active compounds read low",0.993
same,normalized growth,"locus YER110C, active compounds read low",1.01
same,normalized growth,"locus YER111C, strain swi4, active compounds read low",0.994
same,normalized growth,"locus YER155C, strain BEM2 (second series), active compounds read low",1.03
same,normalized growth,"locus YER155C, strain BEM2, active compounds read low",1.01
same,normalized growth,"locus YER167W, strain BCK2, active compounds read low",0.997
same,normalized growth,"locus YFR010W, strain ubp6, active compounds read low",1.02
same,normalized growth,"locus YGL078C, strain dbp3, active compounds read low",1
same,normalized growth,"locus YGL086W, strain mad1, active compounds read low",1.05
same,normalized growth,"locus YGL167C, strain pmr1, active compounds read low",0.984
same,normalized growth,"locus YGL173C, strain kem1, active compounds read low",0.991
same,normalized growth,"locus YGL227W, strain vid30, active compounds read low",0.991
same,normalized growth,"locus YGL240W, strain doc1, active compounds read low",0.985
same,normalized growth,"locus YGL248W, strain PDE1, active compounds read low",0.993
same,normalized growth,"locus YGL253W, strain hxk2, active compounds read low",0.963
same,normalized growth,"locus YGR078C, strain PAC10, active compounds read low",1
same,normalized growth,"locus YGR135W, strain pre9, active compounds read low",0.987
same,normalized growth,"locus YGR252W, strain gcn5, active compounds read low",1
same,normalized growth,"locus YHR013C, strain ard1, active compounds read low",0.971
same,normalized growth,"locus YHR027C, strain rpn1, active compounds read low",1
same,normalized growth,"locus YHR030C, strain SLT2, active compounds read low",0.996 and 0.998
same,normalized growth,"locus YHR079C, strain IRE1 (second series), active compounds read low",0.998
same,normalized growth,"locus YHR079C, strain IRE1, active compounds read low",1.01
same,normalized growth,"locus YHR094C, strain hxt1, active compounds read low",1
same,normalized growth,"locus YHR129C, strain ARP1, active compounds read low",1
same,normalized growth,"locus YHR142W, strain chs7, active compounds read low",0.987
same,normalized growth,"locus YHR200W, strain rpn10, active compounds read low",1.02
same,normalized growth,"locus YIL066C, strain RNR3, active compounds read low",0.992
same,normalized growth,"locus YIL073C, strain SPO22, active compounds read low",0.989
same,normalized growth,"locus YIL125W, strain kgd1, active compounds read low",1.01
same,normalized growth,"locus YIR030C, strain dcg1, active compounds read low",0.994
same,normalized growth,"locus YJL092W, strain hpr5, active compounds read low",0.99
same,normalized growth,"locus YJL095W, strain BCK1 (second series), active compounds read low",0.994
same,normalized growth,"locus YJL095W, strain BCK1, active compounds read low",0.956 and 1.05
same,normalized growth,"locus YJL115W, strain asf1, active compounds read low",0.995
same,normalized growth,"locus YJL129C, strain trk1, active compounds read low",0.953
same,normalized growth,"locus YJL134W, strain LCB3, active compounds read low",0.996
same,normalized growth,"locus YJL154C, strain vps35, active compounds read low",1.01
same,normalized growth,"locus YJL164C, strain tpk1, active compounds read low",1
same,normalized growth,"locus YJL166W, strain qcr8, active compounds read low",0.968
same,normalized growth,"locus YJL168C, strain set2, active compounds read low",1.01
same,normalized growth,"locus YJL187C, strain SWE1 (second series), active compounds read low",1
same,normalized growth,"locus YJL187C, strain SWE1, active compounds read low",0.991
same,normalized growth,"locus YJR043C, strain POL32, active compounds read low",1.02
same,normalized growth,"locus YJR066W, strain TOR1, active compounds read low",0.958
same,normalized growth,"locus YJR075W, strain HOC1, active compounds read low",0.993
same,normalized growth,"locus YKL009W, strain mrt4, active compounds read low",0.997
same,normalized growth,"locus YKL068W, active compounds read low",1.01
same,normalized growth,"locus YKL085W, strain MDH1 (second series), active compounds read low",0.991
same,normalized growth,"locus YKL085W, strain MDH1, active compounds read low",0.991
same,normalized growth,"locus YKL160W, strain elf1, active compounds read low",0.939
same,normalized growth,"locus YKR001C, strain vps1, active compounds read low",1.02
same,normalized growth,"locus YKR026C, strain gcn3, active compounds read low",0.996
same,normalized growth,"locus YKR091W, strain srl3, active compounds read low",0.996
same,normalized growth,"locus YLL001W, strain dnm1, active compounds read low",0.972
same,normalized growth,"locus YLL026W, active compounds read low",0.992
same,normalized growth,"locus YLL041C, strain sdh2, active compounds read low",0.998
same,normalized growth,"locus YLR027C, strain aat2, active compounds read low",0.992
same,normalized growth,"locus YLR039C, strain RIC1, active compounds read low",0.946
same,normalized growth,"locus YLR058C, strain SHM2, active compounds read low",0.995
same,normalized growth,"locus YLR102C, strain apc9, active compounds read low",1.01
same,normalized growth,"locus YLR113W, strain HOG1, active compounds read low",1.01
same,normalized growth,"locus YLR221C, strain rsa3, active compounds read low",0.971
same,normalized growth,"locus YLR258W, strain gsy2, active compounds read low",0.997
same,normalized growth,"locus YLR262C, strain YPT6 (second series), active compounds read low",0.846 (active)
same,normalized growth,"locus YLR262C, strain YPT6, active compounds read low",0.913
same,normalized growth,"locus YLR268W, strain sec22, active compounds read low",1.02
same,normalized growth,"locus YLR320W, strain mms22, active compounds read low",0.943
same,normalized growth,"locus YLR330W, strain CHS5, active compounds read low",1.01
same,normalized growth,"locus YLR342W, strain FKS1 (second series), active compounds read low",1.01
same,normalized growth,"locus YLR342W, strain FKS1, active compounds read low",0.998
same,normalized growth,"locus YLR357W, strain rsc2, active compounds read low",1.04
same,normalized growth,"locus YLR370C, strain arc18, active compounds read low",0.996
same,normalized growth,"locus YLR371W, strain rom2, active compounds read low",1.02
same,normalized growth,"locus YLR384C, strain iki3, active compounds read low",0.988
same,normalized growth,"locus YLR418C, strain cdc73, active compounds read low",0.97
same,normalized growth,"locus YML016C, strain PPZ1, active compounds read low",0.995
same,normalized growth,"locus YML032C, strain rad52, active compounds read low",0.99
same,normalized growth,"locus YML120C, strain ndi1, active compounds read low",0.993
same,normalized growth,"locus YML124C, strain tub3, active compounds read low",0.988
same,normalized growth,"locus YMR058W, strain fet3, active compounds read low",1
same,normalized growth,"locus YMR078C, strain ctf18, active compounds read low",1
same,normalized growth,"locus YMR125W, strain sto1, active compounds read low",0.967
same,normalized growth,"locus YMR129W, active compounds read low",0.992
same,normalized growth,"locus YMR205C, strain PFK2, active compounds read low",0.919
same,normalized growth,"locus YMR223W, strain ubp8, active compounds read low",0.979
same,normalized growth,"locus YMR231W, strain pep5, active compounds read low",0.998
same,normalized growth,"locus YMR307W, strain GAS1, active compounds read low",0.929
same,normalized growth,"locus YNL067W, strain RPL9B, active compounds read low",0.997
same,normalized growth,"locus YNL071W, strain lat1, active compounds read low",0.963
same,normalized growth,"locus YNL153C, strain GIM3, active compounds read low",1.02
same,normalized growth,"locus YNL183C, strain NPR1, active compounds read low",0.996
same,normalized growth,"locus YNL209W, strain ssb2, active compounds read low",1
same,normalized growth,"locus YNL233W, strain BNI4, active compounds read low",1.02
same,normalized growth,"locus YNL248C, strain rpa49, active compounds read low",0.956
same,normalized growth,"locus YNL250W, strain rad50, active compounds read low",1.02
same,normalized growth,"locus YNL271C, strain bni1, active compounds read low",1
same,normalized growth,"locus YNL298W, strain CLA4, active compounds read low",1.01
same,normalized growth,"locus YNL307C, strain MCK1, active compounds read low",1
same,normalized growth,"locus YNL322C, strain KRE1 (second series), active compounds read low",0.991
same,normalized growth,"locus YNR049C, strain mso1, active compounds read low",0.992
same,normalized growth,"locus YNR052C, strain pop2, active compounds read low",0.995
same,normalized growth,"locus YOL006C, strain TOP1, active compounds read low",1.04
same,normalized growth,"locus YOL012C, strain htz1",1.21
same,normalized growth,"locus YOL147C, strain pex11, active compounds read low",0.996
same,normalized growth,"locus YOR001W, strain rrp6, active compounds read low",1.02
same,normalized growth,"locus YOR061W, strain CKA2, active compounds read low",0.99
same,normalized growth,"locus YOR069W, strain VPS5, active compounds read low",0.995
same,normalized growth,"locus YOR070C, strain gyp1, active compounds read low",0.999
same,normalized growth,"locus YOR080W, strain dia2, active compounds read low",1.01
same,normalized growth,"locus YOR083W, strain WHI5, active compounds read low",0.953
same,normalized growth,"locus YOR106W, strain vam3, active compounds read low",0.977
same,normalized growth,"locus YOR136W, strain idh2, active compounds read low",1.03
same,normalized growth,"locus YOR144C, strain elg1, active compounds read low",1.01
same,normalized growth,"locus YOR184W, strain ser1, active compounds read low",0.959
same,normalized growth,"locus YOR231W, strain MKK1, active compounds read low",0.991
same,normalized growth,"locus YOR265W, strain rbl2, active compounds read low",0.991
same,normalized growth,"locus YOR270C, strain vph1, active compounds read low",0.912
same,normalized growth,"locus YOR290C, strain snf2, active compounds read low",0.972
same,normalized growth,"locus YOR316C, strain cot1, active compounds read low",0.999
same,normalized growth,"locus YPL051W, strain arl3, active compounds read low",0.96
same,normalized growth,"locus YPL055C, strain LGE1, active compounds read low",1
same,normalized growth,"locus YPL078C, strain atp4, active compounds read low",0.972
same,normalized growth,"locus YPL106C, strain sse1, active compounds read low",1.04
same,normalized growth,"locus YPL240C, strain hsp82, active compounds read low",1
same,normalized growth,"locus YPL241C, strain CIN2, active compounds read low",0.986
same,normalized growth,"locus YPL256C, strain CLN2, active compounds read low",0.99
same,normalized growth,"locus YPR119W, strain clb2, active compounds read low",0.993
same,normalized growth,"locus YPR141C, strain kar3, active compounds read low",1.01
same,normalized growth,"locus YPR163C, strain tif3, active compounds read low",0.996
same,normalized growth,"locus YPR167C, strain met16, active compounds read low",0.99
same,normalized growth,"strain wtn01, active compounds read low",1.05

# — PubChem BioAssay AID1159580 (chemical genetic matrix, 2015)
